Screening data (PubChem BioAssay)
KinaseGlo FLuc: Kinase-Glo luciferase inhibition (counter-screen); Q27757; Kinase-Glo luciferase, ATP luminescence, 8 min; Potency, µM (series often up to 38.3 µM), hits mostly inhibitors; 200,000 tested, 0.28% active; AID 1379; note: nearly all actives have a fitted effect of over 60% in size
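Compounds were added to a substrate mix at pH 7.2 (50 mM imidazole, 10 uM ATP, within the enzyme's linear range), followed by Kinase-Glo detection reagent; luminescence was measured after 8 minutes at ambient temperature.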
ELG1 genotoxic: induces genotoxicity in HEK293T cells with luciferase-tagged ELG1 | HEK293T ELG1-luciferase reporter, luminescence, 16 h | Potency, µM (doses to about 46 µM), hits mostly activators | 330,000 tested, 1.3% active | AID 504466; note: nearly all actives have a fitted effect of over 60% in size
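HEK293T cells expressing luciferase-tagged ELG1 were exposed to compound or DMSO vehicle for 16 hr at 37 °C and 5% CO2. Luciferase activity was then measured with ONE-Glo after 30 min at room temperature.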
NPC1 promoter act: activators of NPC1 promoter; Potency, µM (top dose mostly 9.22 µM), hits mostly activators; Huh7 NPC1 promoter luciferase reporter, 24 h; 320,000 tested, 2.4% active; note: nearly all actives have a fitted effect of over 60% in size
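Stable NPC1-promoter luciferase Huh7 line; cpd (DMSO) 24 h, 37 °C, 5% CO2; Amplite luciferase reagent 10 min RT; luminescence readout. qHTS format.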
Rab9 promoter act: Rab9 promoter activation. Potency, µM (highest dose often 9.22 µM), hits mostly activators. 320,000 tested, 2.8% active. Huh7 Rab9 promoter-luciferase reporter, luminescence, 24 h; note: nearly all actives have a fitted effect of over 60% in size
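Quantitative HTS format; Huh7 Rab9-luciferase reporter cells (1500/well) receive compound 2 h post-plating, incubate 24 h at 37 °C, then get luciferase reagent for 10 min before luminescence reading.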
SMN2 splice up: increases expression of the SMN2 splice variant | AID 1458 | 210,000 tested, 2.8% active | Potency, µM (top dose mostly 46.1 µM), most hits filed as activators | HEK293 SMN2-luciferase splicing reporter, luminescence, 30-36 h; note: nearly all actives have a fitted effect of over 55% in size
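qHTS luciferase splicing reporter: luminescence rises when SMN2 exon 7 is included in transfected HEK293 cells. Compound exposure lasted 30-36 h at 37C, with 4.5 mM final sodium butyrate as control, followed by a ONE-Glo read.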
FLuc modulator: inhibits or activates purified firefly luciferase, miR-21 counter-screen | P08659 | purified FLuc, Km substrates, luminescence inhibition | Potency, µM (titrated, usually from 57.5 µM), hits mostly inhibitors | 360,000 tested, 6.9% active | AID 588342; note: nearly all actives have a fitted effect of over 55% in size
Target sequence (P08659 whole entry, looked up): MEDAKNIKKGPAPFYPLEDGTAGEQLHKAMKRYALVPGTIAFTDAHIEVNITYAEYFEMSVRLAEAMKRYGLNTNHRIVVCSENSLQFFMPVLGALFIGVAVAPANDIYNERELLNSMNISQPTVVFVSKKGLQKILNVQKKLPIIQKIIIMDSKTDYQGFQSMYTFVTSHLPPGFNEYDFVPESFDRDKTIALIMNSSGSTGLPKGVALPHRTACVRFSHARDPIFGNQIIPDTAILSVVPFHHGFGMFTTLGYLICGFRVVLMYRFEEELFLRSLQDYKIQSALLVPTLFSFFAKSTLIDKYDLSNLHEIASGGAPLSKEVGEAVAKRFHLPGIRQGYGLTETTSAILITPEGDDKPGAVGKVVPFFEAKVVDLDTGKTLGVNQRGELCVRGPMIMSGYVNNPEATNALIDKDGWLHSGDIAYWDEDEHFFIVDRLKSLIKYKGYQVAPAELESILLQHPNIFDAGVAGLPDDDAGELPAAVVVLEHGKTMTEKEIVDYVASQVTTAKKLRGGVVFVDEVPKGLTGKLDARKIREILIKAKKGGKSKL
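Biochemical qHTS of compounds, final roughly 60 µM downward over six points, against 10 nM purified firefly luciferase using Km concentrations of substrates (10 uM D-luciferin, 10 uM ATP) in Tris acetate pH 7.5 buffer; luminescence output.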
Hits are given with their value; . = inactive; ? = inconclusive; / = not tested or not shown; [ ] = remark or other dose. Rows were chosen to be rich in hits. Some 7.3% of all compounds tested hit in one or more screens of this group. Calls come from the whole dose curve; as a rule, active = well fitted curve in the direction sought with a large enough effect; inconclusive = small, poorly fitted or top-dose-only effect, or another doubt; inactive = no such curve, though single readings can be large; an effect the other way counts as inactive or inconclusive.

SMILES | KinaseGlo FLuc | ELG1 genotoxic | NPC1 promoter act | Rab9 promoter act | SMN2 splice up | FLuc modulator
O=C(/C=C/c1ccccc1[N+](=O)[O-])NCc1ccc(Cl)cc1 | . | . | . | . | . | .
Cn1c(C(=O)N2CCC(C(=O)N3CCN(Cc4ccc5c(c4)OCO5)CC3)CC2)cc2sccc21 | . | . | . | . | . | .
Cc1ccc(C(=O)Nc2cccc(Oc3ccccc3)c2)o1 | . | ? | . | ? | . | 19µM
Cc1cc(NC(=O)c2noc3c2CCCC3)no1 | . | . | . | . | ? | ?
NC(=O)c1ccccc1NC(=O)CSc1nc2ccccc2c(=O)[nH]1 | / | . | . | . | / | .
C[C@H](Cc1ccccc1)Nc1ncnc2c1ncn2[C@@H]1O[C@H](CO)[C@@H](O)[C@H]1O | / | 13µM | . | . | . | .
Cc1nn(CCC(=O)Nc2cccc(C#N)c2)c(C)c1S(=O)(=O)N1CCCCC1 | / | . | . | . | / | .
CN(C(=O)C1CCCO1)c1nnc(-c2ccccn2)s1 (stereo unspecified) | . | ? | . | . | . | 15µM
COc1ccc(-c2cn3nc4c(nc3n2)CCCC4)cc1 | . | ? | 0.447µM | 0.355µM | ? | 0.536µM
Cc1[nH][nH]c(=O)c1C(c1ccc(Br)cc1)c1c(C)[nH][nH]c1=O | / | . | . | . | / | .
Cc1nc(C)n(C(C)CNS(=O)(=O)c2ccc(C)c(C)c2)n1 (stereo unspecified) | / | . | . | . | / | .
COc1ccc2c(c1)/C(=N/OC(=O)c1cccs1)CCC2 | . | . | . | . | . | 27µM
COC(=O)c1ccc(COc2ccc(C)c(C)c2)o1 | / | ? | 1.4µM | 1.6µM | / | ?
O=C(CSc1ccc(Cl)cc1)N1CCOCC1 | . | . | . | . | . | .[2.3 µM]
Cc1ccc(NC(=O)c2cccc(NC3=NC4CS(=O)(=O)CC4S3)c2)cc1C (stereo unspecified) | / | . | . | . | / | 13µM
O=C(OCc1nc2ccccc2s1)C1CCN(C2=NS(=O)(=O)c3ccccc32)CC1 | . | ? | . | ? | . | 10.7µM
CCOc1ccc2nc(NC(=O)CN3C(=O)NC4(CCCC4)C3=O)sc2c1 | / | ? | . | . | / | 6.7µM
O=C(Nc1nc2ccsc2c(=O)s1)C1CCC1 | / | ? | ? | ? | / | 19µM
O=C(COc1cc2oc(=O)cc(-c3ccccc3)c2cc1Cl)NCC1CCC(C(=O)O)CC1 (stereo unspecified) | / | . | . | . | / | ?
COc1ccc(NC(=O)O/N=C2/CCCc3ccc(OC)cc32)cc1 | / | . | . | . | / | ?
CCOc1ccc(C(=O)Nc2cc(NC(=O)c3ccc(OCC)c(Cl)c3)cc(C(=O)O)c2)cc1Cl | . | . | . | . | . | .
Cn1c(=O)oc2cc(S(=O)(=O)NCCN3CCN(c4ccccc4F)CC3)ccc21 | . | . | . | . | . | .
Cc1cc(NC(=O)C2CC2)ncc1NC(=O)C12CC3CC(CC(C3)C1)C2 | / | . | . | . | / | .
C=CCc1ccc(OCC(O)COCC)c(OC)c1 (stereo unspecified) | . | 18µM | ? | ? | 13µM | 19µM
COc1ccc(-c2cc3ccc(OCC(C)=O)cc3oc2=O)cc1 | / | ? | 1.26µM | 1µM | / | 1.9µM
SMILES | KinaseGlo FLuc | ELG1 genotoxic | NPC1 promoter act | Rab9 promoter act | SMN2 splice up | FLuc modulator
CN(c1ccc(O)cc1)c1nc(-c2ccccc2)cs1 | . | ? | 2.2µM | ? | ? | ?
CCN(CC)S(=O)(=O)c1cc(NC(=O)CCCOc2ccc(C(C)=O)cc2)ccc1C | . | . | . | . | . | .
Cc1cc(=O)n2nc(-c3ccccc3)sc2n1 | . | ? | ? | 2µM | 12.6µM | ?
COc1ccc(C(=O)NC2CC2)cc1OC1CCN(C(C)CSC)CC1 (stereo unspecified) | / | . | . | . | / | .
Cc1cc(/C=N/NC(=O)c2ccccc2F)c(C)n1-c1ccccc1 | . | ? | 2.5µM | 0.63µM | 13µM | 2.1µM
C=CCOc1ccc(/C=C/C(=O)OCC(=O)N2CCN(C(C)=O)CC2)cc1 | / | . | / | / | / | /
CSc1nc(N)n2nc(C(C)(C)C)cc2n1 | / | . | . | . | / | 17µM
CSc1ccccc1C(=O)Nc1nc2ccccc2[nH]1 | . | ? | 3.2µM | 4.5µM | 14µM | ?
COc1ccc(NC2=C(Cl)C(=O)N(CCc3ccccc3)C2=O)cc1 | . | . | . | . | 16µM | 2.7µM
O=C(c1cnn(C(=O)c2cccc(S(=O)(=O)N3CCOCC3)c2)c1)c1cc(Cl)cc(Cl)c1O | / | . | . | . | / | .
c1csc(-c2ncc3ccccn23)c1 | . | ? | . | . | . | ?
Cc1cc(N2CCCCC2)nc2ccccc12 | . | . | . | . | . | ?
